Experiment [1] concerns PRMT1 (protein arginine N-methyltransferase 1). Description: PRMT1 binders on small-molecule microarrays, primary screen, biochemical, small-molecule microarray, 635 nm fluorescence (AID 1088).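 Also: binding of Prmt1 protein to compounds spotted on small-molecule microarray slides.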 The settings on record: small-molecule microarray binding, higher = more signal.
Experiment [2] is described as follows: yeast growth modulation, basal conditions, primary screen, YJM789 clinical isolate, OD600, 24 h (AID 1089).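 Also: growth of clinical yeast isolate S. cerevisiae YJM 789 seeded 1000 cells per well; test concentration not given here.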 The settings on record: S. cerevisiae YJM789 growth, higher = more signal, called active from +8 up or from −8 down.
Experiment [3] can be described thus: fission yeast growth modulation, primary screen, strain 972, OD600, 24 h, no modulator (AID 1090).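 Also: basal condition with compound alone and no growth modifier present; test concentration not given here.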 The note with it: S. pombe 972 growth, higher = more signal, called active from +8 up or from −8 down.
Experiment [4] in a line: S. cerevisiae growth modulation with rapamycin, primary screen, strain BY4716, OD600, 96 h (AID 1091). Also: test concentration not given here. The settings on record: higher = more signal, called active from +8 up or from −8 down.
Experiment [5] has as its target Torsin-1A-interacting protein 2 (Homo sapiens) (UniProt Q8NFQ8). Description: LULL1 binders on small-molecule microarray, primary screen, cell lysate, human LULL1 lysate, 635/667 nm fluorescence (AID 1092).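 Also: probe is lysate of COS7 cells overexpressing human LULL1; score merges per-feature 667 nm fluorescence with signal-to-noise.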 The settings on record: hLULL1 lysate binding, 635 nm fluorescence, higher = more signal.
Experiment [6] can be described thus: E. coli growth modulation, two-sided OD650, primary screen, E. coli filamentation project, strain DRC41, 24 h (AID 1093).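 Also: MC1000 strain lacking acrAB efflux and sulA so SOS filamentation is blocked; test concentration not given here.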 The note with it: OD650, 24 h, higher = more signal, called active from +8 up or from −8 down.
Experiment [7] in a line: small-molecule microarray binders of probe aLefty2, primary screen, biochemical, biotinylated probe, 635/667 nm fluorescence (AID 1094).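 Also: score merges spot fluorescence near 667 nm with spot signal-to-noise ratio.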 The settings on record: higher = more signal.
The subject of experiment [8] is Noggin (protein binding on small-molecule microarray). Briefly: Noggin binders on small-molecule microarray, primary screen, biochemical, 635/667 nm fluorescence (AID 1095).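 Also: score merges 667 nm feature fluorescence with signal to noise over triplicate slides.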 The note with it: 635 nm fluorescence, higher = more signal.
Experiment [9] has as its target Neurogenic locus notch homolog protein 3 (Homo sapiens) (UniProt Q9UM47). Description: NOTCH3 binders on small-molecule microarray, primary screen, biochemical, 635/667 nm fluorescence (AID 1096). The note with it: NOTCH3 binding, 635 nm fluorescence, higher = more signal.
Experiment [10] can be described thus: small-molecule microarray binders of probe aEGFR, primary screen, biochemical, biotinylated probe, 635/667 nm fluorescence (AID 1097).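 Also: probe is a biotinylated anti-EGFR antibody binding compounds printed on slides; score combines fluorescence near 667 nm and signal to noise of each spot.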 The settings on record: higher = more signal.
The subject of experiment [11] is Plasmodium falciparum Sir2 (PF13_0152, Sir2A). Briefly: pfSir2 binders on small-molecule microarrays, primary screen, biochemical, small-molecule microarray, 635 nm fluorescence (AID 1098).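 Also: score merges spot fluorescence intensity with its signal-to-noise ratio.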 The note with it: small-molecule microarray binding, fluorescence 635 nm; higher = more signal.
The nature of experiment [12]: small-molecule microarray binders of probe aDKK1, primary screen, biochemical, biotinylated probe, 635/667 nm fluorescence (AID 1099).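 Also: score merges 667nm spot fluorescence with signal to noise across triplicate slides; reference of the scale not given here.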 The settings on record: higher = more signal.
Experiment [13] is described as follows: small-molecule microarray binders of probe aCHRDL2, primary screen, biochemical, biotinylated probe, 635/667 nm fluorescence (AID 1100). The note with it: higher = more signal.
The nature of experiment [14]: splicing luciferase reporter signal modulators, primary screen, spliceosome inhibition project, cell-based, HEK293, splice +/- reporter (AID 1101).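 Also: HEK293 cells carrying a splicing-competent luciferase reporter gene; test concentration not given here.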 The note with it: luminescence, 24 h, higher = more signal, called active from +8 up or from −8 down.
Experiment [15] addresses Fibroblast growth factor 10 (Homo sapiens) (UniProt O15520). Description: FGF10 binders on small-molecule microarrays, primary screen, biochemical, small-molecule microarray, 635 nm fluorescence (AID 1102). The note with it: FGF10 binding, fluorescence 635 nm, higher = more signal.
Experiment [16] deals with glycogen synthase kinase-3 (GSK3A per assay name; protocol says GSK3B). Description: GSK3 binders on small-molecule microarrays, primary screen, biochemical, small-molecule microarray, 635 nm fluorescence, GSK3A (AID 1103). Also: the record names both GSK3A and GSK3B. The note with it: small-molecule microarray binding, fluorescence 635 nm; higher = more signal.
In experiment [17] the target is Epidermal growth factor receptor (Homo sapiens) (UniProt P00533). Description: EGFR binders on small-molecule microarrays, primary screen, biochemical, small-molecule microarray, 635 nm fluorescence (AID 1104).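 Also: score merges 667 nm emission intensity with spot signal to noise over triplicate slides.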 The settings on record: EGFR binding, higher = more signal.
The target in experiment [18] is Follistatin-related protein 3 (Homo sapiens) (UniProt O95633). Description: FSTL3 binders on small-molecule microarrays, primary screen, biochemical, small-molecule microarray, 635 nm fluorescence (AID 1105).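 Also: score merges emission near 667 nm and signal to noise per printed spot across three slides.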 The settings on record: FSTL3 binding, higher = more signal.
Experiment [19] deals with Dickkopf-related protein 1 (Homo sapiens) (UniProt O94907). Briefly: DKK1 binders on small-molecule microarrays, primary screen, biochemical, small-molecule microarray, 635 nm fluorescence scan (AID 1106).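 Also: score merges emission near 667 nm with signal to noise over three replicate slides.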 The settings on record: DKK1 binding, higher = more signal.
In experiment [20] the test system is Inhibin beta A chain (activin A). Briefly: INHBA (activin A) binders on microarrays, primary screen, biochemical, small-molecule microarray, 635 nm fluorescence scan (AID 1107).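 Also: mouse activin A protein probed at 4.33 µg/mL on printed slides; score merges bound-protein fluorescence near 667 nm with spot signal-to-noise.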 The note with it: small-molecule microarray binding, higher = more signal.

Structures are written as SMILES. Active and inactive are the calls of the source.

Epidermal growth factor receptor (Homo sapiens), sequence (P00533 whole entry, looked up): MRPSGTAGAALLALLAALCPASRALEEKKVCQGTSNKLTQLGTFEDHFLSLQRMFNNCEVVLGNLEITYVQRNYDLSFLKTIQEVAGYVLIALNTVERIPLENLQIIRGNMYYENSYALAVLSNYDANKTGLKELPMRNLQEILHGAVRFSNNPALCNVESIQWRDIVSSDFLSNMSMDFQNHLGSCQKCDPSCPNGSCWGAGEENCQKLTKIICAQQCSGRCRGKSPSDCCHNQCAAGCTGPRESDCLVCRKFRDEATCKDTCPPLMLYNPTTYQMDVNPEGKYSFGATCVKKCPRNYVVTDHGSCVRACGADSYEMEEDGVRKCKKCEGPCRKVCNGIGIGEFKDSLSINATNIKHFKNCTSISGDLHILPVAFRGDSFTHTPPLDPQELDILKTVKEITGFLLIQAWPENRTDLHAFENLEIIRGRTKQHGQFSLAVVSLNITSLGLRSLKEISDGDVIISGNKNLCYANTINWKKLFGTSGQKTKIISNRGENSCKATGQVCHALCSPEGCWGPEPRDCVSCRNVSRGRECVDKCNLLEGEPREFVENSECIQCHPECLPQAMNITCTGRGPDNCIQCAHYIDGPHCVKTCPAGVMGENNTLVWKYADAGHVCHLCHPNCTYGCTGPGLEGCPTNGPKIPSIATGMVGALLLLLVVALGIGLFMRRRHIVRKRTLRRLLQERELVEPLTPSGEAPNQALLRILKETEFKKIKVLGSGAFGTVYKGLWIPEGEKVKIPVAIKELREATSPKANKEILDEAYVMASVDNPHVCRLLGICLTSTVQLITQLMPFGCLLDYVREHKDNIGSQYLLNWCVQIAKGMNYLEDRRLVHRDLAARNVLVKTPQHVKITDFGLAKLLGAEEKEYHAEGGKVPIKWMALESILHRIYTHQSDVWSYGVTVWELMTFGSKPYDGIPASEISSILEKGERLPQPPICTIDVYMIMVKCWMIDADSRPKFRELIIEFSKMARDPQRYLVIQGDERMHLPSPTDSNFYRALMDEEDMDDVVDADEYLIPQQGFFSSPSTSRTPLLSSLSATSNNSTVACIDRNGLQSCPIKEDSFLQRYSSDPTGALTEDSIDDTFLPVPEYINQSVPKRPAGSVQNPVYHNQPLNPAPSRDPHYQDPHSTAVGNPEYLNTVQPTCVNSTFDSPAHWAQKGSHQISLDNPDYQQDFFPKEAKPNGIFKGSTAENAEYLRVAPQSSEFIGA
Follistatin-related protein 3 (Homo sapiens), sequence (O95633 whole entry, looked up): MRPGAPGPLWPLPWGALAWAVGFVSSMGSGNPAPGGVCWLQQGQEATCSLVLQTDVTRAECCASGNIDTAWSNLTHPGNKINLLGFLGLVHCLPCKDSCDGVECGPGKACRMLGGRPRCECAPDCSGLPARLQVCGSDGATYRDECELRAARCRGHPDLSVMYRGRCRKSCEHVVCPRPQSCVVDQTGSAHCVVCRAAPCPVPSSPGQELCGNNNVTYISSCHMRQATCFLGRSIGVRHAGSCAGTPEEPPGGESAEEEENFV
Fibroblast growth factor 10 (Homo sapiens), sequence (O15520 whole entry, looked up): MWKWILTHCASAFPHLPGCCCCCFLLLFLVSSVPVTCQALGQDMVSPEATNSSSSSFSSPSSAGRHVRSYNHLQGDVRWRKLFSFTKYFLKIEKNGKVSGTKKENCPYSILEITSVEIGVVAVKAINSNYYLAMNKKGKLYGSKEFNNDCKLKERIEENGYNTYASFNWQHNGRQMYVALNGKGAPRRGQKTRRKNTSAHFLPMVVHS
Neurogenic locus notch homolog protein 3 (Homo sapiens), sequence (Q9UM47 whole entry, looked up): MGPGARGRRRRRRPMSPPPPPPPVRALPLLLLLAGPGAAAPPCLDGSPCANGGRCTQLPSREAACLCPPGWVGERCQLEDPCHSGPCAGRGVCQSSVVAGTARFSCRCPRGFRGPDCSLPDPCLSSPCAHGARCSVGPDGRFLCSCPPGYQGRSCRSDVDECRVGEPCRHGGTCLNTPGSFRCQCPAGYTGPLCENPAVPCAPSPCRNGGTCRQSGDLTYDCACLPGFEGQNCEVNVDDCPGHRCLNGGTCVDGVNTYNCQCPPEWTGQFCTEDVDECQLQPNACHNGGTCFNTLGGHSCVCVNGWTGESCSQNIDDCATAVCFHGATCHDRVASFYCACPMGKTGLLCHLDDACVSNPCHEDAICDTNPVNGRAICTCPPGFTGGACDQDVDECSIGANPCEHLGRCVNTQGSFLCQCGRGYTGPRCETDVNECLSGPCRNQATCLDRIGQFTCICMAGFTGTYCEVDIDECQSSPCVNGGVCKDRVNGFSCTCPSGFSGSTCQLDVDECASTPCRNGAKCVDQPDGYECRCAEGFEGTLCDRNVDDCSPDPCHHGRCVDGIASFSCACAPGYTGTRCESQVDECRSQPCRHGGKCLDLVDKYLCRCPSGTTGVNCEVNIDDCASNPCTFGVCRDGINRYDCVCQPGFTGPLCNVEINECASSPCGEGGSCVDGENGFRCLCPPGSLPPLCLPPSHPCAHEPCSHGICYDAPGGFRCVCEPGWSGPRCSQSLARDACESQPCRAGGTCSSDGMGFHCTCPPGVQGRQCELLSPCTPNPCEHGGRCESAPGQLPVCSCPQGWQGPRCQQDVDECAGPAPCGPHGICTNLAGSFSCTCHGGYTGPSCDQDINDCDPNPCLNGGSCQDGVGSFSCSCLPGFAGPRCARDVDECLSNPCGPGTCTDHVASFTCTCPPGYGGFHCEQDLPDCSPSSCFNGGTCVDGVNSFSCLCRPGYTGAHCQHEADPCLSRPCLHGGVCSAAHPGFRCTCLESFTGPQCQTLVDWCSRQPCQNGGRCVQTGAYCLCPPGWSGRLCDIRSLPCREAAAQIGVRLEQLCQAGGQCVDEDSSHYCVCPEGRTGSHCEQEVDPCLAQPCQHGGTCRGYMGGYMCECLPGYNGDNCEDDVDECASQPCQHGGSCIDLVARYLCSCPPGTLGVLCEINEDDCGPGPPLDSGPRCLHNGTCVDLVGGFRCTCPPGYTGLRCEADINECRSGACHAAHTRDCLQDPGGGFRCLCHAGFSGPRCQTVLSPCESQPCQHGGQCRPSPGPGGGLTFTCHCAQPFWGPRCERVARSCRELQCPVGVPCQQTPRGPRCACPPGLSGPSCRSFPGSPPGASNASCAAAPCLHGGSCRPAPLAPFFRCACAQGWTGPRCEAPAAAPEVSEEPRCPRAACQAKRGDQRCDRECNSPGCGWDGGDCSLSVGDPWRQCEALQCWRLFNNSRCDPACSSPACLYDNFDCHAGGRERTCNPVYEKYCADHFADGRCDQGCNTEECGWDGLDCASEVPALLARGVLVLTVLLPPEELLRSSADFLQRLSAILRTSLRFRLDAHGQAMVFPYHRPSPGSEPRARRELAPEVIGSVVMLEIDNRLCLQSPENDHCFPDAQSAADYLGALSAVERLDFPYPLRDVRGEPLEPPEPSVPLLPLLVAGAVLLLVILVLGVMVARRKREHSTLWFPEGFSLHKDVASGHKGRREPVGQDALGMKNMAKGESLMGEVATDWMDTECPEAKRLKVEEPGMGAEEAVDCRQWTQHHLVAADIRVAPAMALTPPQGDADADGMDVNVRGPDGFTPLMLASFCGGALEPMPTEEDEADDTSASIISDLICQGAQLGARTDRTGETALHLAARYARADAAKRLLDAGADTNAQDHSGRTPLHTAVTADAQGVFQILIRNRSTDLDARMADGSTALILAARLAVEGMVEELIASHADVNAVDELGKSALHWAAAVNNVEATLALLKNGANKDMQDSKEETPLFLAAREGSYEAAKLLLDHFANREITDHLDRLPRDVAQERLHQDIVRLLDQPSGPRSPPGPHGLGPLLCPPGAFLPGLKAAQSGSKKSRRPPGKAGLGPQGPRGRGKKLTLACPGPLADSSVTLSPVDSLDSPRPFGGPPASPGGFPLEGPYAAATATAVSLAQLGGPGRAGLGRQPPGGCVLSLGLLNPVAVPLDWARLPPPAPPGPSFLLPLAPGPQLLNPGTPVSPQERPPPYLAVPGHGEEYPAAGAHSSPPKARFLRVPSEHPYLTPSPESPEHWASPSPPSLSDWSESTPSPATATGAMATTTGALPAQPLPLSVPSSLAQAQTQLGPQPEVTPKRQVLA
Torsin-1A-interacting protein 2 (Homo sapiens), sequence (Q8NFQ8 whole entry, looked up): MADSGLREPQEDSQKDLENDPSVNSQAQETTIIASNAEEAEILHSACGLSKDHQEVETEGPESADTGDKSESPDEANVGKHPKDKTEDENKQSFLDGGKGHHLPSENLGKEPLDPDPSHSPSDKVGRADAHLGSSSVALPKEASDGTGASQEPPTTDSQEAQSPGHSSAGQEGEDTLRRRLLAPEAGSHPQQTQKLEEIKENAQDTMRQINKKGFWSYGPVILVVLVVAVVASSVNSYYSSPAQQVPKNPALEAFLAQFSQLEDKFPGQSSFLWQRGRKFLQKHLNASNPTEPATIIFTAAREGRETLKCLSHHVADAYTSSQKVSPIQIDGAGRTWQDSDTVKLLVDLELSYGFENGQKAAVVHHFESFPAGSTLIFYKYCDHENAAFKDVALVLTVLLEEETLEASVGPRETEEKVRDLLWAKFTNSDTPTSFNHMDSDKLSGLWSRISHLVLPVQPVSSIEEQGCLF
Dickkopf-related protein 1 (Homo sapiens), sequence (O94907 whole entry, looked up): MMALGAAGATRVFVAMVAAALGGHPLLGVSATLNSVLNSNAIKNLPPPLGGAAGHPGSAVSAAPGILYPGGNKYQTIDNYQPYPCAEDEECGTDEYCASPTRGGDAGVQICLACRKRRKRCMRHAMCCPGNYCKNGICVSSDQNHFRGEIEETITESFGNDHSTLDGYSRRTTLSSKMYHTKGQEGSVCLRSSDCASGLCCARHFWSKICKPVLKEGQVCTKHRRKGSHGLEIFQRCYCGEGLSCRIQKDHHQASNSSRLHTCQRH

For `CCOC(=O)C[C@H]1[C@H](OC(=O)Cc2ccc3c(c2)OCO3)[C@@H](NC(=O)c2ccc3ccccc3c2)c2cc(OCCCO)ccc2N1C(=O)Cc1ccc(OC)cc1`, the composite z-score was 0.842 in [1]; 1.73 in [5]; 0.164 in experiment [7]; 0.233 in experiment [8]; 0.719 in [9]; -0.0331 in [10]. Also, the composite z-score in [11] was 0.354; in experiment [12] it was 0.19; in experiment [13], 0.0248; in experiment [15], 0.491; in experiment [16], 0.397; in experiment [17], 0.373. Besides, the composite z-score worked out at 0.439 in experiment [18], 0.435 in experiment [19] and 0.147 in experiment [20]. Further, the z-score in experiment [2] was -2.93 (inactive); in [3], -0.366 (inactive); in [4], 0.227 (inactive); in experiment [6] it was 1.28 (inactive); in [14], -1.83 (inactive).
With `CC(C)(C)OC(=O)CC[C@]1(C(=O)N2CCCCC2)N=C(c2ccc(OCCCO)cc2)O[C@H]1c1ccccc1`, the composite z-score in [1] was 1.54; in [5] it was 3.48; in experiment [7], 0.0224; in experiment [8] it was 1.04; in [9] it was 1.15; in experiment [10] it was -0.084. Moreover, the composite z-score in experiment [11] amounted to 1.73; in experiment [12], 0.464; in experiment [13] it was 0.56; in experiment [15], 1.2; in experiment [16], 1.29; in experiment [17], 0.494. Moreover, the results for the composite z-score in experiment [18], in experiment [19] and in experiment [20] were 1.37, 0.691 and 0.556, respectively. For the same compound, the z-score in experiment [2] was -4.57 (inactive); in experiment [3], -3.11 (inactive); in experiment [4], -1.07 (inactive); in experiment [6], 0.726 (inactive); in experiment [14], -0.767 (inactive).
`CN(C)C(=O)[C@@]1(Cc2ccccc2N=[N+]=[N-])N=C(c2ccc(OCCCO)cc2)O[C@H]1c1ccccc1CN=[N+]=[N-]`: the composite z-score in experiment [1] worked out at 1.56; in experiment [5], 3.57; in experiment [7], 0.839; in [8] it was 1.35; in experiment [9], 1.06; in experiment [10], 0.355. Also, the composite z-score in experiment [11] is 1.68; in experiment [12] it was 1.22; in [13], 1.3; in experiment [15], 0.689; in experiment [16], 1.21; in experiment [17] it was 0.0256. The values for the composite z-score in [18], in experiment [19] and in experiment [20] were 0.482, 0.4 and 0.676, respectively. For the same compound, the z-score in experiment [2] is -1.92 (inactive); in [3], -1.62 (inactive); in experiment [4], 1.62 (inactive); in experiment [6], 0.859 (inactive); in experiment [14], -0.636 (inactive).
As for `COc1ccc([Si](C)(C)[C@@H]2[C@@H](CC(=O)N(CCO)Cc3ccccc3)O[C@]3(C(=O)N(Cc4cccc(N5CCC5=O)c4)c4ccccc43)[C@H]2C)cc1`, the composite z-score in experiment [1] was 1.56; in [5], 1.57; in experiment [7] it was -0.17; in [8], 1.33; in experiment [9] it was 0.941; in experiment [10] it was -0.135. Moreover, the composite z-score in [11] is 1.41; in experiment [12], -0.163; in [13], -0.229; in experiment [15], 1.07; in experiment [16] it was 0.583; in [17] it was 0.475. The composite z-score in experiment [18] was 0.875; in [19] it was 0.313; in experiment [20], 0.552. Also, the z-score in experiment [2] was -1.16 (inactive); in experiment [3], 0.463 (inactive); in [4] it was 1.61 (inactive); in experiment [6], 1.48 (inactive); in experiment [14], -0.732 (inactive).
On to `COCCCNC(=O)[C@@]1(Sc2ccc(C)cc2)CC(=O)N(Cc2cc(C(F)(F)F)cc(C(F)(F)F)c2)[C@@H]1c1ccc(CO)cc1I`, for which the composite z-score in experiment [1] was -0.217; in experiment [5] it was 1.46; in [7], -0.105; in experiment [8] it was -1.76; in experiment [9] it was -0.973; in experiment [10] it was -0.288. Besides, the composite z-score in [11] is 1.84; in [12] it was 0.46; in experiment [13] it was 1.19; in experiment [15] it was -0.511; in [16] it was -1.14; in [17], -1.34. Moreover, the results for the composite z-score in experiment [18], in experiment [19] and in experiment [20] were -1.58, -1.79 and 0.142, respectively. The z-score is -1.27 (inactive) in [2]; -3.56 (inactive) in [3]; 0.0085 (inactive) in experiment [4]; 0.486 (inactive) in [6]; -1.26 (inactive) in [14].

The values are drawn from PubChem BioAssay.
